KCNQ2 pot: KCNQ2 (rat) channel potentiation | CHO-K1 KCNQ2, FluxOR thallium flux fluorescence; stronger effect = higher value | O88943 | hit rate 0.54% among 310,000 | B-score at 10 µM | AID 2239;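 active means fluorescence ratio B-score at least 3 SD of library B-scores, with initial fluorescence B-score within 3 of them, cut at about 5.3 in these data; same plate scores as AID 2156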;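 further: B-score of peak minus minimum over baseline fluorescence ratio after K+ and Tl+ stimulus; positive B-score means potentiation of KCNQ2 with more thallium influx and brighter signal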
Target sequence (O88943 whole entry, looked up): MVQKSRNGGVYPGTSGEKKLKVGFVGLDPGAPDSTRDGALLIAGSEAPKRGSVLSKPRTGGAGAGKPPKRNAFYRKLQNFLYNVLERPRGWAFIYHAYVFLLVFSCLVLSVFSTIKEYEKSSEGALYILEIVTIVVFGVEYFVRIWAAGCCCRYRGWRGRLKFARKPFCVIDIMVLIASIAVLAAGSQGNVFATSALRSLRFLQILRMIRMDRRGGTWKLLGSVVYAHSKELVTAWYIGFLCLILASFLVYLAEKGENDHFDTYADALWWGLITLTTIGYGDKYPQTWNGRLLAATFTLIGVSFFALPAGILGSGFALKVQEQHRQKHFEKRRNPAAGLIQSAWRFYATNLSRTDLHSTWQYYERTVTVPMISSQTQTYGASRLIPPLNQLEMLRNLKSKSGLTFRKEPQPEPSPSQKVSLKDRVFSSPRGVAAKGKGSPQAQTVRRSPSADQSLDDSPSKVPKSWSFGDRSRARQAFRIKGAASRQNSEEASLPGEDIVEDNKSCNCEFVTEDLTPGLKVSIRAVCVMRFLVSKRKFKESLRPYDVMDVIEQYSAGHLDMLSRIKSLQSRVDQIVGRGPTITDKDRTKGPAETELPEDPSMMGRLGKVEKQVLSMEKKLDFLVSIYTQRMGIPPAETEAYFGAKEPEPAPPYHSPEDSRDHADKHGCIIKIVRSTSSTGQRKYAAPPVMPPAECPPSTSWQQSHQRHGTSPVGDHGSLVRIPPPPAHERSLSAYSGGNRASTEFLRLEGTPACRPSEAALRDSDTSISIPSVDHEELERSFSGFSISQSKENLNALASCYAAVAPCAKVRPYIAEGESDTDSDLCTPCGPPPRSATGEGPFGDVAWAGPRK
KCNQ2 block: inhibitors of rat KCNQ2 potassium channel; AID 2156; O88943; B-score at 10 µM; hit rate 1.1% among 310,000; CHO-K1 KCNQ2, FluxOR thallium flux, 20 min; stronger effect = lower value;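 active means fluorescence ratio B-score at most minus 3 library SDs, with starting brightness B-score within 2 library SDs, cut at about -5.5 in these data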
Starred values were filed as active, the others as inactive; i = inactive; x = no result shown; ! = a repeat was not active. A selection: hits, their analogues and other compounds. The true share with any hit is near 1.6%.

SMILES | KCNQ2 pot | KCNQ2 block
CN(CC(=O)NCCCc1ccccc1)Cc1ccc(Br)cc1 | x | i
CCC(C)NC(=O)COC(=O)c1oc2ccccc2c1CSc1ccc(Cl)cc1 (centres undefined) | -6.09 | -6.09*
c1cncc(-c2nc(N3CCCCCC3)c3ccccc3n2)c1 | -7.41 | -7.41*
COC(=O)c1cn(Cc2ccccn2)c(=O)c2ccccc12 | 0.47 | i
COc1ccc(CNC(=O)CCS(=O)(=O)c2cc3c(cc2Cl)NC(=O)CO3)cc1 | x | i
CCOc1cc(N2CCOCC2)c(OCC)cc1NC(=O)CN1C(=O)NC(C)(C2CC2)C1=O (centres undefined) | x | i
Cc1ccc(NC(=O)CCCn2nc(C)c3c(C)n(-c4ccccc4)nc3c2=O)c(Cl)c1 | x | i
O=C(Nc1nc(-c2ccc(Cl)cc2Cl)cs1)c1ccc(OCC2CCCO2)cc1 (centres undefined) | x | i
COCC1CCN(C(=O)c2cc(COc3ccccc3SC)on2)C1 (centres undefined) | 2.98 | i
COc1ccc(NC(=O)c2ccc(C)cc2)cc1 | x | i
CN(CCCC(=O)O)c1ccc(N=Nc2ccc([N+](=O)[O-])cc2)cc1 | 0.14 | i
O=C(c1cc(Br)c[nH]1)N1CCSCC1 | x | i
COC(=O)c1c(-c2ccc(Br)cc2)csc1NC(=O)Cc1ccc(OC)c(OC)c1 | x | i
CN(C(=O)CSc1nc2[nH]ncc2c(=O)[nH]1)c1ccccc1 | 0.38 | i
COc1ccccc1C(=O)NNC(=O)c1ccc(NC(=O)C(C)C)cc1 | 0.35 | i
CC(C)CN(C(=O)c1cccc(S(=O)(=O)N2CCN(Cc3ccccc3)CC2)c1)C1CCS(=O)(=O)C1 (centres undefined) | 1.14 | i
O=C(NCCc1c[nH]c2ccccc12)c1cc2sccc2n1Cc1ccccc1 | -6.52 | -6.52*
Cc1ccc(C(=O)N/C(=C\c2cccc([N+](=O)[O-])c2)C(=O)NC(Cc2ccccc2)C(=O)O)cc1 (centres undefined) | x | i
Cc1noc(C)c1S(=O)(=O)N(CC(=O)NC1CCC(C)CC1)c1ccc(C(C)C)cc1 (centres undefined) | -7.12 | -7.12*
Cc1cc2c(cc1S(=O)(=O)N(C)c1ccccc1)n(C)c(=O)n2C | 0.79 | i
COC(=O)C(Nc1ccccc1Cl)(c1cc(C)c(O)c(C)c1)C(F)(F)F (centres undefined) | -7.99 | -7.99*
CCCC(=O)OC(C(=O)Nc1cc(C(F)(F)F)ccc1Cl)c1ccccc1 (centres undefined) | -5.59 | -5.59*
CC(C)(C)Sc1ccc([N+](=O)[O-])cc1C(=O)Nc1ccncc1 | 2.64 | i
COc1ccc(CCNC(=O)CSc2cccc3cccnc23)cc1OC | -6.26 | -6.26*
CCCCCCCC(=O)N/N=C/c1ccc(Br)cc1 | 0.99 | i
SMILES | KCNQ2 pot | KCNQ2 block
O=C(NCc1ccccc1Cl)C1CCCN1C(=O)Nc1ccccc1 (centres undefined) | x | i
COc1ccc(C(C(=O)NC(C)(C)C)N(C(=O)CNC(=O)c2cccs2)c2cccnc2)cc1OC (centres undefined) | 0.45 | i
O=Cc1[nH]c2ccccc2c1N(C(=O)CCl)c1ccc([N+](=O)[O-])cc1 | -11.6 | -11.6*
CCCCN(C)CCn1c(=S)[nH]c2cc(OCC)c(OCC)cc2c1=O | 5.4* | i
COc1ccc(-c2nn(-c3ccccc3)cc2C(=O)NC(=S)NNC(=O)c2ccncc2)cc1 | x | i
Cc1ccc(SC(=O)c2c([N+](=O)[O-])c(C)nn2C)cc1 | -5.9 | -5.9*
O=C1CN(C(=O)COC(=O)CNS(=O)(=O)/C=C/c2ccccc2)c2ccccc2N1 | 0.5 | i
COc1ccccc1N1CCN(/N=C/C=C/c2ccccc2[N+](=O)[O-])CC1 | x | i
CCOc1cc(N2CCOCC2)c(OCC)cc1NC(=O)CN1C(=O)NC(Cc2ccccc2)C1=O (centres undefined) | x | i
O=c1c(-c2cccc([N+](=O)[O-])c2)[n+]([O-])c2ccccc2n1O | 1.16 | i
Cc1cc(Sc2nc(N)ncc2[N+](=O)[O-])ncn1 | x | i
O=C1NC[C@H](c2ccccc2)N(CCc2cccc(F)c2)C1=O | x | i
CN1CCN(c2ccc(Cl)cc2NC(=O)/C=C/c2ccc(F)cc2)CC1 | -5.64 | -5.64*
Cc1cc(C)n(-c2nc3ccccc3nc2N2CCN(S(=O)(=O)c3ccc4ccccc4c3)CC2)n1 | -5.89 | -5.89*
Cc1ccc(S(=O)(=O)c2c(C)nn(C(C)(C)C)c2OC(=O)CC(C)C)cc1 | -7.6 | -7.6*
C=CCn1c(C)cc(C(=O)COC(=O)[C@@H](NC(=O)c2ccccc2Cl)C(C)C)c1C | -7.49 | -7.49*
O=C(CC12CC3CC(CC(C3)C1)C2)Nc1ccc(C(=O)O)cc1 | x | i
CC(C)CCNC(=S)Nc1ccc([N+](=O)[O-])cc1 | 13.9* | i
CCOc1cc(C)cc2oc(=O)cc(-c3ccccc3)c12 | x | i
COc1ccc(-n2nc(C(=O)NCC(=O)NCc3cccc(F)c3)c3ccccc3c2=O)cc1Cl | x | i
COc1ccc(NC(=O)NCCCN2CCC(Cc3ccccc3)CC2)cc1 | x | i
CCCSc1nc(N2CCOCC2)c2c(c1C#N)CC(C)(C)SC2 | 1.09 | i
CCN(CC)CCN(C(=O)Cn1nnc(-c2ccc(C)o2)n1)C(C(=O)NC(C)(C)C)c1cccs1 (centres undefined) | x | i
CC(=O)N1CCN(c2cc(N3CCc4ccccc4C3)c(F)cc2[N+](=O)[O-])CC1 | -5.61 | -5.61*
CCCN(CCC)C(=O)CC(c1ccccc1)c1cc(C)ccc1O (centres undefined) | -6.04 | -6.04*
SMILES | KCNQ2 pot | KCNQ2 block
COC(=O)C(CC(=O)c1ccc(Br)cc1)n1ccnc1 (centres undefined) | -6.15 | -6.15*
Cc1noc(C)c1CSc1ncnc2sc(C)c(C)c12 | 1.15 | i
CCCCCCCCC(=O)N/N=C/c1ccccn1 | 1.79 | i
O=C(NCC1CCCO1)C1c2ccccc2C(=O)N1C1CCCCCC1 (centres undefined) | x | i
CCc1noc(C)c1C(=O)N1CCSC1=Nc1cccc(Cl)c1C | x | i
Cc1onc(-c2c(Cl)cccc2Cl)c1/C(N)=N/OC(=O)C(C)(C)C | 0.14 | i
COC(=O)c1c(-c2ccccc2)csc1NC(=O)CSc1ncnc2sc(C)c(C)c12 | -5.57 | -5.57*
CCOC(=O)/C(C(=Nc1ccccc1)Nc1ccccc1)=C(\C)O | x | i
COc1ccccc1NC(=O)C1=C(C)Nc2ncnn2C1c1ccccc1C (centres undefined) | 0.97 | i
CCCCN(CC)CCCNC(=S)Nc1ccc2nc3n(c(=O)c2c1)CCCCC3 | 0.93 | i
CCOC(=O)N(NC(=O)C(O)(C(C)C)C(C)C)c1ccccc1 | x | i
COc1ccccc1CCC(=O)OCC(=O)Nc1ccc(C(N)=O)cc1 | 0.93 | i
O=C(Nc1ccccc1N1CCCC1)C1CCN(S(=O)(=O)c2cccc(C(F)(F)F)c2)CC1 | x | i
CCCN(CC1CC1)c1nc(N)c(C#N)c(CC#N)c1C#N | x | i
OC(c1ccccc1)(c1ccc(F)cc1)C(c1ccccc1)N1CCOCC1 (centres undefined) | -5.72 | -5.72*
CC(C)C[C@H](NC(=O)OC(C)(C)C)c1nnc(SCc2cccc(F)c2)o1 | -7.47 | -7.47*
N#Cc1cccc(Nc2c3c(nc4ccccc24)CCC3)c1 | x | i
COc1cc(C(=O)Nc2nc(-c3cccs3)cs2)cc(OC)c1OC | -7.13 | -7.13*
CNc1c(NS(=O)(=O)c2ccc3c(c2)CCCC3)c(=O)oc2ccccc12 | 0.15 | i
CC1CCCCN1C(=O)c1cc2nc(-c3ccccc3)cc(-c3ccccc3)n2n1 (centres undefined) | -5.71 | -5.71*
Cc1ccc(C(=O)COC(=O)C2C3C=CC(C3)C2C(=O)OCC(=O)c2ccc(C)c(C)c2)cc1C (centres undefined) | -7.48 | -7.48*
O=C(Nc1ccc(F)cc1)c1cnc(-c2ccccc2)nc1-c1ccccc1 | x | i
O=C(NC1CCCCC1)C(c1ccncc1)N(C(=O)c1csnn1)c1cccc(F)c1 (centres undefined) | 0.1 | i

Screens (PubChem BioAssay)
